The nature of assay [1]: qHTS assay to identify small molecule antagonists of the thyroid receptor (TR) signaling pathway - cell viability counter screen (AID 743064). Also: nearly all actives have a fitted effect of over 50% in size. Also: potency is read from the fitted curve at half-maximal effect. Put shortly:
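Fluorescence from CellTiter-Fluor, added after 23.5 h exposure at 37 °C, reported viability of GH3.TRE-Luc cells co-treated with compound and 1 nM T3. Measured in the same wells as the luciferase TR readout.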
A general note: qHTS replaces the single test concentration by a dilution series.

The nature of assay [2]: qHTS assay to identify small molecule antagonists of the thyroid receptor (TR) signaling pathway (AID 743065). Also: nearly all actives have a fitted effect of over 55% in size. Also: potency is read from the fitted curve at half-maximal effect. Put shortly:
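GH3.TRE-Luc rat pituitary cells carrying two TR response elements driving luciferase were plated for 4 h, given compound plus 1 nM T3 (final), and incubated 23.5 h at 37 C. ONE-Glo luminescence measured reporter inhibition; CellTiter-Fluor fluorescence tracked cytotoxicity.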

Assay [3] deals with thyroid hormone receptor (rat, GH3 cells). Kind of assay: qHTS assay to identify small molecule agonists of the thyroid receptor (TR) signaling pathway (AID 743066; calls by dose curve).
The nature of assay [4]: qHTS assay to identify small molecule antagonists of the estrogen receptor alpha (ER-alpha) signaling pathway - cell viability counter screen (AID 743074; calls by dose curve;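 also: HEK293 cells carrying ER-alpha-UAS-bla reporter stimulated with 17beta-estradiol; nearly all actives have a fitted effect of over 45% in size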).
The nature of assay [5]: qHTS assay to identify small molecule antagonists of the estrogen receptor alpha (ER-alpha) signaling pathway using the BG1 cell line - cell viability counter screen (AID 743081).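 Also: compound given together with 17beta-estradiol as the ER stimulus; series mostly up to about 70 µM; nearly all actives have a fitted effect of over 45% in size.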
For assay [6], the target named is Aromatase (Homo sapiens) (UniProt P11511). Kind of assay: qHTS assay to identify aromatase inhibitors (AID 743083). Also: nearly all actives have a fitted effect of over 55% in size. Also: potency is read from the fitted curve at half-maximal effect.
Assay [7] can be described thus: qHTS assay to identify small molecule antagonists of the estrogen receptor alpha (ER-alpha) signaling pathway using the BG1 cell line (AID 743080; calls by dose curve;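 also: BG1 cells stimulated with 17beta-estradiol alongside compound; nearly all actives have a fitted effect of over 25% in size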; also: potency is read from the fitted curve at half-maximal effect). Put shortly:
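Luminescence from a 4×ERE-luciferase reporter in BG1-Luc-4E2 cells served as read-out. Cells, pre-cultured 5 days in stripped-serum phenol-red-free medium, were exposed to compound with 17beta-estradiol co-stimulation for 21.5 h at 37 C.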

In assay [8] the target is Estrogen receptor (Homo sapiens) (UniProt P03372). Kind of assay: qHTS assay to identify small molecule agonists of the estrogen receptor alpha (ER-alpha) signaling pathway (AID 743075; calls by dose curve;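 also: HEK293 GripTite cells with ER-alpha and UAS-driven beta-lactamase reporter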).
The target is the same in assay [9]. Kind of assay: qHTS assay to identify small molecule agonists of the estrogen receptor alpha (ER-alpha) signaling pathway using the BG1 cell line (AID 743079). Also: nearly all actives have a fitted effect of over 20% in size.
Assay [10] shares this target. Kind of assay: qHTS assay to identify small molecule antagonists of the estrogen receptor alpha (ER-alpha) signaling pathway (AID 743069; active = well fitted curve in the direction sought with a large enough effect in the signal ratio in the repeat runs, not every such curve was filed as active; the % refers to the signal ratio). The essentials:
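A 17beta-estradiol challenge was applied right after compound transfer to ER-alpha-UAS-bla HEK293 cells previously kept in charcoal-stripped serum. Plates stood 18 hr at 37C and 5% CO2; fluorescence was read following 2 hr FRET substrate loading at room temperature.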

The structures appear in SMILES notation. Several values for one entry are separate records, joined by “and”; a condition that tells them apart may be missing. Equal values may be shown once. Inconclusive results are not listed. Activity calls are given as the source filed them. Unless noted, calls follow the shape of the dose curve; as a rule, active = well fitted curve in the direction sought with a large enough effect in the repeat runs; inconclusive = weak or mixed curves; inactive = no such curve, though single readings can be large; an effect the other way counts as inactive or inconclusive.

Sequence of Estrogen receptor (Homo sapiens) (P03372 whole entry, looked up): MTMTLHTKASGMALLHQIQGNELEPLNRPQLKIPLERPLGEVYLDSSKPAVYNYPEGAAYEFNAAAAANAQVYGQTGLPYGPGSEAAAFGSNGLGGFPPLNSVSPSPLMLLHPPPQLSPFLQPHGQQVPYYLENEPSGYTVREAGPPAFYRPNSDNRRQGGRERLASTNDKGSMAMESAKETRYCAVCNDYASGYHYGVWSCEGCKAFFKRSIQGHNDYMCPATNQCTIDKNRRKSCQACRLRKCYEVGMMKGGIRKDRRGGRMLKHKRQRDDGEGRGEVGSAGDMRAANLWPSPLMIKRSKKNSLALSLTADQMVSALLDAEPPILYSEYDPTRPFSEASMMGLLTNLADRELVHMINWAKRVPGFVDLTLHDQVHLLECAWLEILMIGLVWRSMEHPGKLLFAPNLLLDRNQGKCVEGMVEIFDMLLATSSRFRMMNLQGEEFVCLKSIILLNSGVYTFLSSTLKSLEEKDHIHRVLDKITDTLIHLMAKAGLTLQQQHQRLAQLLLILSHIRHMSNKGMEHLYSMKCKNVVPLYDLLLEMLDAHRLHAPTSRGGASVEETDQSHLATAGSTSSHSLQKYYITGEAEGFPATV
Sequence of Aromatase (Homo sapiens) (P11511 whole entry, looked up): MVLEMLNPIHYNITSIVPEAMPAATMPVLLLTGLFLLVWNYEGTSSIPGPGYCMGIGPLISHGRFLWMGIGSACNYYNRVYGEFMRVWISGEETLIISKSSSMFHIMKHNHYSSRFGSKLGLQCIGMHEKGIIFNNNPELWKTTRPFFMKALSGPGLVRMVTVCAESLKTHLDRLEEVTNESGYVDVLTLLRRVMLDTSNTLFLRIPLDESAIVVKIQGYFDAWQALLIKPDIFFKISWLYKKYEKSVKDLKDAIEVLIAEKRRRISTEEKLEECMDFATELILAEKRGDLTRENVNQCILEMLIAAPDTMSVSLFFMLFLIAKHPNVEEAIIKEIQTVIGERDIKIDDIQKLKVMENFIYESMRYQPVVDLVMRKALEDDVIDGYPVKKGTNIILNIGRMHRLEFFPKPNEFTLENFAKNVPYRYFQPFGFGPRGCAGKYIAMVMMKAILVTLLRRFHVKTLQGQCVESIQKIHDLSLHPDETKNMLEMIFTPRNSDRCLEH

As for `C=CC(O)CCCCC` (stereo unspecified), the Potency entry in assay [1], in assay [2], in [5] and in assay [6] was “inactive” each time. Also, the result in assay [3] and in [4] was inactive.
For the molecule `Cc1c(Cl)cccc1[N+](=O)[O-]`, the Potency result in assay [1], in assay [2], in assay [5] and in assay [6] was “inactive” in each case. The outcome in [3] and in assay [4] was inactive.
Take `CC(C)(O)C(=O)O`: the Potency result in assay [1], in assay [2] and in assay [5] was “inactive” each time. Also, the call in [3] and in assay [4] was inactive.
With `Cc1ccc(S(=O)(=O)NC(=O)NC2CCCC2)cc1`, the Potency result in assay [1], in assay [2], in [5] and in [6] was “inactive” each time. Further, the outcome in assay [3] and in assay [4] was inactive.
Regarding `c1ccc(CN(Cc2ccccc2)Cc2ccccc2)cc1`, the Potency result in assay [1], in assay [2], in assay [5] and in assay [6] was “inactive” each time. Further, the outcome in [3] and in assay [4] was inactive.
Turning to `CC(=O)Nc1ccccc1O`, the Potency result in assay [1], in [2], in [5] and in assay [6] was “inactive” in each case. Moreover, the molecule was called inactive in assay [3] and in assay [4].
Regarding `CCCCC(CC)COCCC#N` (stereo unspecified), the Potency entry in [1], in [2], in assay [5] and in assay [6] was “inactive” in each case. The outcome in assay [3] and in [4] was inactive.
As to `CCOc1ccccc1O`, the Potency result in assay [1], in [2], in [5] and in assay [6] was “inactive” in each case. For the same molecule, the result in [3] and in assay [4] was inactive.
In the case of `C=CC(C)CCC=C(C)C` (stereo unspecified), the Potency entry in [1], in assay [2], in assay [5] and in assay [6] was “inactive” throughout. For the same molecule, the result in [3] and in assay [4] was inactive.
For `C=CC(C)(O)CC/C=C(/C)CCC=C(C)C` (stereo unspecified), the Potency entry in [1], in assay [2] and in assay [5] was “inactive” each time. Also, the outcome in [3] and in assay [4] was inactive.
On to `CCCCCCCCC(=O)OCC(C)OC(=O)CCCCCCCC` (stereo unspecified), for which the Potency result in [1], in [2], in assay [5] and in assay [6] was “inactive” throughout. Besides, the molecule was classed as inactive in [3] and in assay [4].
On to `Nc1nc(Cl)nc2c1ncn2[C@H]1C[C@H](O)[C@@H](CO)O1`, for which the Potency in assay [1] is 422 nM (active) and 136 nM (active); in assay [2] it was 298 nM (active) and 48.2 nM (active). The result in assay [3] and in [4] was inactive. Also, the Potency result in assay [5] and in assay [6] was “inactive” throughout.
In the case of `O=C(O)CNc1ccccc1`, the Potency entry in assay [1], in assay [2], in [5] and in assay [6] was “inactive” in each case. For the same molecule, the outcome in assay [3] and in assay [4] was inactive.
For `C=C[Si]1(C)O[Si](C)(C=C)O[Si](C)(C=C)O[Si](C)(C=C)O1` (stereo unspecified), the Potency result in assay [1], in [2], in assay [5] and in [6] was “inactive” each time. Moreover, the result in [3] and in assay [4] was inactive.
On to `C=C(C)C(=O)OCCCCCCCCCCOC(=O)C(=C)C`, for which the Potency entry in [1], in [2], in assay [5] and in assay [6] was “inactive” throughout. Also, the molecule was classed as inactive in assay [3] and in assay [4].
With `N#Cc1ccc(CC(=O)c2cccc(C(F)(F)F)c2)cc1`, the Potency result in [1], in [2], in [5] and in assay [6] was “inactive” in each case. Besides, the outcome in assay [3] and in [4] was inactive.
Consider `CCC(C)C1N=C(C)C(C)S1` (stereo unspecified), for which the Potency result in assay [1], in assay [2] and in [5] was “inactive” in each case. For the same molecule, the result in assay [3] and in [4] was inactive.
As for `C=C[Si](OCC)(OCC)OCC`, the Potency entry in assay [1], in [2], in assay [5] and in assay [6] was “inactive” in each case. Moreover, the molecule was called inactive in assay [3] and in [4].
Turning to `Cc1c(-c2cccnc2)c2ccccc2n1CCCCC(=O)O`, the Potency entry in assay [1], in [2] and in assay [5] was “inactive” throughout. The molecule was called inactive in assay [3] and in assay [4]. Also, the Potency in assay [6] was 43.3 µM (active).
As for `CS(C)=O`, the Potency result in assay [1], in assay [2], in assay [5] and in assay [6] was “inactive” throughout. Also, the call in [3] and in assay [4] was inactive.
Turning to `CC(=O)S[C@H](C(=O)N[C@H]1Cc2ccccc2[C@H]2CCC[C@@H](C(=O)O)N2C1=O)C(C)C`, the Potency entry in assay [1], in assay [2], in [5] and in assay [6] was “inactive” throughout. Besides, the call in [3] and in assay [4] was inactive.
As for `O=[N+]([O-])c1ccccc1CCO`, the Potency entry in assay [1], in [2], in assay [5] and in assay [6] was “inactive” each time. Besides, the call in assay [3] and in [4] was inactive.
`CCCCCCCCCCCCCCCCC(=O)O`: the Potency entry in assay [1], in assay [2], in assay [5] and in [6] was “inactive” in each case. The outcome in assay [3] and in [4] was inactive.
Regarding `CC/C=C/CCO`, the Potency result in [1], in assay [2] and in assay [5] was “inactive” in each case. Moreover, the molecule was classed as inactive in assay [3] and in [4].
On to `CC/C=C\CCO`, for which the Potency entry in assay [1], in [2] and in assay [5] was “inactive” throughout. Besides, the molecule was called inactive in assay [3] and in assay [4].
Take `CCc1c(C)[nH]c2c1C(=O)C(CN1CCOCC1)CC2` (stereo unspecified): the Potency result in assay [1], in [2] and in [5] was “inactive” throughout. Further, the molecule was classed as inactive in assay [3] and in [4].
As for `COc1ccc(CN(CCN(C)C)c2ncccn2)cc1`, the Potency entry in [1], in assay [2], in assay [5] and in [6] was “inactive” each time. In addition, the outcome in assay [3] and in assay [4] was inactive.
For the molecule `CC(C)CCCCCCCOC(=O)c1ccc(C(=O)OCCCCCCCC(C)C)c(C(=O)OCCCCCCCC(C)C)c1`, the Potency result in assay [1], in assay [2], in assay [5] and in assay [6] was “inactive” in each case. Moreover, the result in [3] and in assay [4] was inactive.
Turning to `CC(CN=Cc1ccccc1O)N=Cc1ccccc1O` (stereo unspecified), the Potency result in [1], in assay [2], in [5] and in [6] was “inactive” throughout. In addition, the molecule was called inactive in [3] and in assay [4].
With `FC1(F)C(F)(F)C(F)(F)C2(F)C(F)(C1(F)F)C(F)(F)C(F)(F)C1(F)C(F)(F)C(F)(F)C(F)(F)C(F)(F)C12F` (stereo unspecified), the Potency result in assay [1], in assay [2], in [5] and in assay [6] was “inactive” throughout. For the same molecule, the molecule was classed as inactive in assay [3] and in [4].
Take `COC(=O)C(C)(C)C`: the Potency entry in assay [1], in assay [2], in [5] and in [6] was “inactive” each time. Further, the result in assay [3] and in [4] was inactive.
`O=C(OC1C[C@H]2CC[C@@H](C1)[N+]21CCCC1)C(O)(c1ccccc1)c1ccccc1` (stereo partly specified): the Potency result in assay [1], in [2], in [5] and in [6] was “inactive” in each case. In addition, the call in assay [3] was inactive.
Consider `Cc1ccc2c(Cl)cc(Cl)c(O)c2n1`, for which the Potency in assay [1] is 1.19 µM (active); in [2], 1.68 µM (active); in [7], 9.44 µM (active); in [6] it was 13.3 µM (active).
Turning to `CC(C)(Cc1c[nH]c2ccccc12)NCC(O)COc1ccccc1C#N` (stereo unspecified), the Potency in [1] was 21.1 µM (active); in assay [2] it was 23.7 µM (active). Moreover, the result in [4] was inactive. The Potency result in [5] and in [6] was “inactive” in each case.
For the molecule `C/C=C1\[C@H]2C=C(C)C[C@]1(N)c1ccc(=O)[nH]c1C2`, the Potency result in assay [1], in assay [2], in [5] and in assay [6] was “inactive” each time. Besides, the result in [4] was inactive.
Turning to `Nc1ccccc1Nc1ccccc1`, the Potency in assay [1] is 15.4 µM (active); in assay [2] it was 12.2 µM (active). Besides, the call in assay [4] was inactive. Moreover, the Potency entry in assay [5] is “inactive”.
Regarding `CC(C)CC(C)(C)C`, the Potency result in assay [1], in assay [8], in [9], in [7], in [5] and in assay [6] was “inactive” in each case. Also, the call in assay [3] and in assay [4] was inactive.
In the case of `CCc1cnc(C(=O)O)c(C(=O)O)c1`, the Potency entry in [1], in assay [10], in [8], in [9], in assay [7] and in assay [5] was “inactive” throughout. The Potency result in assay [6] was “inactive”. Moreover, the result in assay [3] and in assay [4] was inactive.
Take `Cc1ccc2ccccc2c1[N+](=O)[O-]`: the Potency result in assay [1], in assay [2], in assay [10], in assay [8], in assay [9] and in [7] was “inactive” throughout. In addition, in assay [5], the Potency result was “inactive”. For the same molecule, the call in [4] was inactive.
Turning to `CC(C)=CCC/C(C)=C/C=N/O`, the Potency result in assay [1], in assay [8], in assay [9], in [7], in assay [5] and in assay [6] was “inactive” each time. The outcome in assay [3] and in assay [4] was inactive.

For the origin of these results see PubChem BioAssay (Tox21).
